Laboratory results reported in PubChem BioAssay.
Calls of active or inactive are those of the source. Unless noted, the rule behind the calls is not given here.

Columns and labels:
[1] = compound effects on lung adenocarcinoma cell viability – A549, calcein-AM fluorescence, 48 h, basal, profiling panel (AID 1162); conditions: higher = more signal; note: test concentration not given here
[2] = compound effects on differentiated 3T3-L1 adipocyte viability – cell-based, 3T3-L1 adipocytes, calcein-AM fluorescence, 48 h, basal, profiling panel (AID 1163); conditions: 3T3-L1 adipocytes viability, higher = more signal; note: test concentration not given here
[3] = compound effects on hepatocellular carcinoma cell viability – HepG2, calcein-AM fluorescence, 48 h, basal, profiling panel (AID 1164); conditions: higher = more signal; note: test concentration not given here
[4] = compound effects on multiple myeloma cell viability – MM1S, calcein-AM fluorescence, 48 h, basal, profiling panel (AID 1165); conditions: higher = more signal; note: test concentration not given here
[5] = calcein-AM signal in unstimulated myeloma cells – cell-based, calcein-AM fluorescence, 48 h, PK04 Diversity Set, profiling panel (AID 1166); conditions: RPMI8226 myeloma viability, higher = more signal;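 note: cells grown under basal conditions without added stimulus; test concentration not given here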
[6] = JC-1 mitochondrial signal, unstimulated HepG2 cells – cell-based, JC-1 fluorescence, 24 h, 100 nL compound, profiling panel (AID 1167); conditions: HepG2 mitochondrial potential, higher = more signal; note: test concentration not given here
[7] = JC-1 mitochondrial signal, unstimulated adipocytes – cell-based, JC-1 fluorescence, 3T3-L1 adipocytes, 24 h, 100 nL compound, profiling panel (AID 1168); conditions: JC-1 mitochondrial fluorescence, higher = more signal, called active from +8 up or from −8 down; note: test concentration not given here
[8] = JC-1 mitochondrial signal, unstimulated myeloma cells – cell-based, JC-1 fluorescence, RPMI8226, 24 h, 100 nL compound, profiling panel (AID 1169); conditions: JC-1 mitochondrial potential fluorescence, higher = more signal; note: test concentration not given here
[9] = JC-1 mitochondrial signal, unstimulated MM1S myeloma – cell-based, JC-1 fluorescence, 24 h, 100 nL compound, profiling panel (AID 1170); conditions: MM1S mitochondrial potential, higher = more signal; note: test concentration not given here
[10] = resazurin metabolic signal in A549 cells – cell-based, resazurin fluorescence, 24 h, PK04 Diversity Set, profiling panel (AID 1171); conditions: A549 viability, higher = more signal, called active from +8 up or from −8 down; note: test concentration not given here
[11] = resazurin metabolic signal in HepG2 cells – cell-based, resazurin fluorescence, 24 h, PK04 Diversity Set, profiling panel (AID 1172); conditions: HepG2 viability, higher = more signal; note: test concentration not given here
[12] = budding yeast growth changes without added modifier – OD600, strain BY4716, 24 h, basal condition, primary screen (AID 1173); conditions: S. cerevisiae BY4716 growth, OD600, 24 h; higher = more signal, called active from +8 up or from −8 down
[13] = viability profiling in MM1S myeloma cells – cell-based, resazurin fluorescence, basal, 24 h, PK04 Diversity Set, profiling panel (AID 1174); conditions: higher = more signal, called active from +8 up or from −8 down; note: test concentration not given here
[14] = target: Dihydroorotate dehydrogenase (quinone), mitochondrial (Plasmodium falciparum (isolate 3D7)) (UniProt Q08210); assay: inhibition of P. falciparum DHODH – biochemical, C-terminal His tag, absorbance 600 nm, primary screen (AID 1175); conditions: PfDHODH enzyme, DCIP absorbance 600 nm; higher = more signal, called active from +8 up or from −8 down;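 note: recombinant parasite enzyme with a five histidine tag at its C terminus; test concentration not given here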
[15] = inhibition of PAO1 biofilm formation – strain PAO1, LB-PBS medium, absorbance 600 nm, primary screen (AID 1176); note: test concentration not given here; conditions: P. aeruginosa PAO1 growth/biofilm, A600, 12 h; higher = more signal
[16] = growth modulation of vineyard yeast isolate – strain RM11-1a, OD600, basal, 24 h, primary screen (AID 1177);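 note: cultures grown under basal conditions with no added stressor; test concentration not given here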; conditions: S. cerevisiae RM11-1a growth, OD600, 24 h; higher = more signal, called active from +8 up or from −8 down
[17] = growth of efflux-deficient E. coli DRC39 – strain DRC39, OD650, 24 h, E. coli filamentation inducers, primary screen (AID 1178);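 note: growth measured as culture turbidity by optical density at 650 nm; test concentration not given here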; conditions: E. coli DRC39 acrAB, higher = more signal, called active from +8 up or from −8 down
[18] = growth of efflux-deficient E. coli DRC39 – strain DRC39, OD650, 48 h, E. coli filamentation inducers, primary screen (AID 1179);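 note: screen aims at cell division blockers that make cells filament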; conditions: E. coli DRC39 delta-acrAB growth, higher = more signal, called active from +8 up or from −8 down
[19] = viability profiling in RPMI8226 myeloma cells – cell-based, resazurin fluorescence, basal, 24 h, PK04 Diversity Set, profiling panel (AID 1180); conditions: higher = more signal;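 note: RPMI8826 multiple myeloma cell line at 5000 cells per well; test concentration not given here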
[20] = target: E3 ubiquitin-protein ligase XIAP (Homo sapiens) (UniProt P98170); assay: small molecules binding XIAP protein – biophysical, small-molecule microarray, fluorescence 635 nm, primary screen (AID 1181); conditions: higher = more signal;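 note: score merges 667 nm emission and signal to noise over triplicate slides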
Sequence of E3 ubiquitin-protein ligase XIAP (Homo sapiens) (P98170 whole entry, looked up): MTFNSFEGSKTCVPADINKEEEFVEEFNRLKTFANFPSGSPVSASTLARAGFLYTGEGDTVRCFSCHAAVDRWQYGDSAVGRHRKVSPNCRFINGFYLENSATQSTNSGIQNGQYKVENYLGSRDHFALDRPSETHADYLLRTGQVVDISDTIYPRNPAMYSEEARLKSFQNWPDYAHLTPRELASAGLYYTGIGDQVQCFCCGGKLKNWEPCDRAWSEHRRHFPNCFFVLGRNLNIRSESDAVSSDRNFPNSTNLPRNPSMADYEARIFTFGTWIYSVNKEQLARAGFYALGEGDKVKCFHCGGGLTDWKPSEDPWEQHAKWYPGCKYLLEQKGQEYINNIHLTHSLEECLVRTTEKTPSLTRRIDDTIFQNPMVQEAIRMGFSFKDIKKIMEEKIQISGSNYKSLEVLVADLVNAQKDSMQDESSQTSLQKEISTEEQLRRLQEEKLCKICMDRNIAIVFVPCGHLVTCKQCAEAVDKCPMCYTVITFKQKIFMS

Sequence of Dihydroorotate dehydrogenase (quinone), mitochondrial (Plasmodium falciparum (isolate 3D7)) (Q08210 whole entry, looked up): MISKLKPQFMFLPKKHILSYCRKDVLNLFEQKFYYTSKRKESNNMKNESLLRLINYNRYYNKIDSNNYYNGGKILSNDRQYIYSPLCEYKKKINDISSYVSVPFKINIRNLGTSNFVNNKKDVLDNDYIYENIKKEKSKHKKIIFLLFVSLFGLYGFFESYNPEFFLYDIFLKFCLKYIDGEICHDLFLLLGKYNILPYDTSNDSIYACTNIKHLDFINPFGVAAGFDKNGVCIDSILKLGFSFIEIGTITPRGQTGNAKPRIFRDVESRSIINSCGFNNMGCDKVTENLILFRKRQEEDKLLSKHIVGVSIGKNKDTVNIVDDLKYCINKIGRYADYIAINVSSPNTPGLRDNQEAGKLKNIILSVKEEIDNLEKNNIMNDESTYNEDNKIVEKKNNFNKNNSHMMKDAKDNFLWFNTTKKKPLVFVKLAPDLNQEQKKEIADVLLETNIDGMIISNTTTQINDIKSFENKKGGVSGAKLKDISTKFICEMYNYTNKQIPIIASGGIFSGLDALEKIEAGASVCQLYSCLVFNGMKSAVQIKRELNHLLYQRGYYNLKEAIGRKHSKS

Compound | z-score [1] | z-score [2] | z-score [3] | z-score [4] | z-score [5] | z-score [6] | z-score [7] | z-score [8] | z-score [9] | z-score [10] | z-score [11] | z-score [12] | z-score [13] | composite z-score [14] | z-score [15] | z-score [16] | z-score [17] | z-score [18] | z-score [19] | composite z-score [20]
CC(C)OC(=O)CC(=O)CC(O)c1cccc([N+](=O)[O-])c1 (stereo not given) | 1.07 | 0.804 | 0.729 | 1.21 | 0.0484 | -0.524 | -0.718 (inactive) | 0.193 | -1.38 | 0.0126 (inactive) | -0.476 | -3.08 (inactive) | 0.326 (inactive) | -2.1 (inactive) | 1.1 (inactive) | -2.42 (inactive) | 0.704 (inactive) | 2 (inactive) | 0.083 | 0.15
COC(=O)[C@@]1(Cc2ccccc2)[C@H]2c3cc(C(=O)N(C)C)n(Cc4ccc(S(C)(=O)=O)cc4)c3C[C@H]2CN1C(=O)c1ccccc1 | -1.12 | 1.09 | -0.827 | 0.0168 | -1.39 | 2.64 | -1.06 (inactive) | -0.656 | 0.485 | -1.59 (inactive) | -1.17 | 1.33 (inactive) | -2.74 (inactive) | -0.316 (inactive) | 1.47 (inactive) | 0.879 (inactive) | -1.1 (inactive) | -1.28 (inactive) | -0.668 | 0.291
COCCCNC(=O)[C@@]1(CCS(=O)(=O)c2ccccc2)COC(c2ccc(OCCCO)cc2)=N1 | -0.222 | 1.11 | -0.771 | -0.181 | -0.49 | -0.903 | -0.736 (inactive) | -0.249 | -0.0725 | -0.468 (inactive) | -0.721 | -0.25 (inactive) | -0.849 (inactive) | -0.565 (inactive) | 0.19 (inactive) | -0.19 (inactive) | 0.199 (inactive) | 0.103 (inactive) | -0.508 | 0.218
CN1C(=O)C2C(C1=O)C1C=C(c3ccc(CO)cc3)C2C(C2CC2)N1C (stereo not given) | 0.632 | 1.29 | -0.799 | 0.535 | -0.594 | 0.399 | -0.768 (inactive) | 0.178 | -0.0509 | -0.694 (inactive) | -0.849 | 0.385 (inactive) | -0.485 (inactive) | 0.918 (inactive) | -0.305 (inactive) | 0.358 (inactive) | -0.453 (inactive) | -0.335 (inactive) | -0.772 | -0.0611
C=CC[C@@]1(C(=O)OC)N=C(c2ccc(OCCCO)cc2)O[C@@H]1c1ccccc1N=[N+]=[N-] | -1.28 | 1.02 | -0.361 | -0.473 | -3.03 | 1 | 0.645 (inactive) | -0.983 | 0.0955 | -1 (inactive) | -0.0361 | -1.28 (inactive) | -0.768 (inactive) | 1.09 (inactive) | -0.043 (inactive) | 1.72 (inactive) | 0.906 (inactive) | -1.05 (inactive) | -0.937 | 0.0142
C=C(CCCC)C(=O)CC[C@@H](OC(=O)c1ccccc1-c1ccccc1C(=O)O)c1ccccc1OCCO | 1.54 | 2.03 | -0.29 | -3.39 | -3.95 | -0.688 | 0.306 (inactive) | -0.67 | -0.203 | 0.573 (inactive) | -0.174 | -2.49 (inactive) | -0.608 (inactive) | -1.35 (inactive) | 0.118 (inactive) | -1.61 (inactive) | 0.625 (inactive) | 0.403 (inactive) | -1.49 | 0.269
CN1C(=O)C2C=CC(C(O)c3ccc(-c4ccccc4)s3)N(NC(=O)OC(C)(C)C)C2C1=O (stereo not given) | -0.823 | -1.6 | -0.68 | 0.244 | -0.906 | -1.73 | -0.339 (inactive) | -0.0635 | 0.856 | 0.117 (inactive) | -0.807 | 0.537 (inactive) | -0.629 (inactive) | 0.63 (inactive) | 1.08 (inactive) | 0.432 (inactive) | 0.28 (inactive) | -0.0168 (inactive) | -0.694 | -0.162
COCCn1c(C(=O)N(C)C)cc2c1C[C@H]1CN(C(=O)c3ccccc3)[C@@](Cc3ccc(OC)cc3)(C(=O)OC)[C@@H]21 | -0.615 | -0.61 | 0.33 | -0.479 | -0.843 | 0.564 | -0.722 (inactive) | 0.0961 | -1.52 | -0.437 (inactive) | -0.17 | 1.63 (inactive) | -1.43 (inactive) | -0.271 (inactive) | 0.784 (inactive) | 1.03 (inactive) | -0.134 (inactive) | -0.289 (inactive) | -1.81 | 0.131
COc1ccc([Si](C)(C)[C@@H]2[C@@H](CC(=O)N(CCO)Cc3ccccc3)O[C@]3(C(=O)N(Cc4ccc(N5C(=O)c6cccc7cccc5c67)cc4)c4ccccc43)[C@H]2C)cc1 | -0.538 | 0.427 | -1.43 | -1.82 | -3.52 | -0.038 | 0.161 (inactive) | -1.02 | -1.18 | -1.51 (inactive) | -1.17 | 1.21 (inactive) | -1.48 (inactive) | -0.992 (inactive) | 1.56 (inactive) | 2.5 (inactive) | 0.302 (inactive) | -0.22 (inactive) | -1.85 | 0.237
